Records with an inconclusive call do not appear. Unmarked numbers belong to inactive results. Calls come from the whole dose curve; as a rule, active = well fitted inhibition curve with a large enough effect; inconclusive = small, poorly fitted or top-dose-only effect; inactive = flat fitted curve, though single readings scatter.
What follows are compounds tested against Luciferin 4-monooxygenase (Photinus pyralis) (UniProt P08659) (assay: Biochemical firefly luciferase enzyme assay for NPC (AID 624030;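 note: 0% = DMSO and -100% = full luciferase inhibition by PTC124 control; nearly all actives have a fitted effect of over 70% in size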)). Details: purified P. pyralis luciferase, luminescence, 5 min; series mostly up to 58.6 µM; activity change, negative = inhibition: at the top concentration.
Sequence of Luciferin 4-monooxygenase (Photinus pyralis) (P08659 whole entry, looked up): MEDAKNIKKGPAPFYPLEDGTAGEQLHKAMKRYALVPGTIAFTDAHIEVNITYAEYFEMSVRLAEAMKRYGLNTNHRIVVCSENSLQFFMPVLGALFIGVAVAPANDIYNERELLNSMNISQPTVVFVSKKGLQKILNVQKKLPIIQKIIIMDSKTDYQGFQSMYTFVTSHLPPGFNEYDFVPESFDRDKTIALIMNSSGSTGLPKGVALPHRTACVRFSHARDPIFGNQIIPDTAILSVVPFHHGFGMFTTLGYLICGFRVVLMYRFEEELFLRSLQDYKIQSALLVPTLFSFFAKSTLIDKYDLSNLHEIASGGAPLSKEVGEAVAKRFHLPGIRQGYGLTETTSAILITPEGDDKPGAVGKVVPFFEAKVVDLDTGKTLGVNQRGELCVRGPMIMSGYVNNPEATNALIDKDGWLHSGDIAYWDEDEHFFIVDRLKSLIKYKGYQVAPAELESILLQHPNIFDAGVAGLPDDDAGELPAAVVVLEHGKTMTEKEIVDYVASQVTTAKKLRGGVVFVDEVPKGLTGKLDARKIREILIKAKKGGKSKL
Source text: Charcot-Marie-Tooth-Association [CMTA] National Center for Advancing Translational Sciences [NCATS] Charcot-Marie-Tooth (CMT) disease was first characterized by Jean-Martin Charcot and Pierre Marie in France and, independently, by Howard Henry Tooth in England in 1886. CMT is one of the most common inherited neurological diseases, affecting approximately 1 in 2,500 Americans. […] The most prevalent type of CMT is known as CMT1A and caused by a duplication of the PMP22 gene which leads to over-expression of this protein. PMP22 is a glycosylated intrinsic membrane protein accounting for 2-5% of the myelin protein content, and its over-expression results in demyelination and subsequently axonal loss. A pair of cellular transcription-based assays was developed in the S16 rat Schwann cell lines (Hai, M., et al., 2002) stably transfected with orthogonal reporters - firefly luciferase (Fluc) and beta-lactamase (beta-Lac) - whose expression is driven by an intronic regulatory element of the PMP22 gene (Jones, E.A., et al., 2011) to recapitulate endogenous expression of PMP22. A comprehensive library of approved drugs, the NCGC Pharmaceutical Collection (Huang, R., et al., 2011), was screened in the cross-validating platform of the orthogonal reporter assays to identify drug modulators inhibitory towards PMP22 expression. A set of counter-screens was devised to address non-specific activity of the library. An ATP-dependent CellTiter-Glo assay (developed by Promega Corp) was utilized to control cell viability. In addition, biochemical Fluc enzyme assay was performed to assess direct inhibition of the Fluc enzymatic activity. References Hai, M., Muja, N., DeVries, G.H., Quarles, R.H. and Patel, P.I. Comparative analysis of Schwann cell lines as model systems for myelin gene transcription studies. J Neurosci Res, 2002. 69(4): pp 497-508 Huang, R., Southall, N., Wang, Y., Yasgar A., Shinn P., Jadhav, A. , Nguyen, D.-T. and Austin, C.P., The NCGC pharmaceutical collection: a comprehensive resource of clinically approved drugs enabling repurposing and chemical genomics. Sci Transl Med, 2011. 3(80): p. 80ps16.
Compounds were transferred to the plates in 23nl, and one microliter/well luciferase enzyme-buffer solution (10 nM P. pyralis luciferase and 50 mM Tris Acetate final concentrations) was dispensed yielding a final reaction volume of […]. Luciferase luminescence was measured by a ViewLux plate reader within 5 minutes of enzyme-buffer addition. The % activity was determined by normalizing to the average readings of PTC124 (a positive control) relative to DMSO (0% Activity). The concentration-effect curves were then classified based on curve quality (r2), response magnitude and degree of measured activity.

Compared with `O=C(OCC1(COC(=O)c2cccnc2)CCCC(COC(=O)c2cccnc2)(COC(=O)c2cccnc2)C1O)c1cccnc1`, `CCCN(CCC)C(=O)C(CCC(=O)OCCCN1CCN(CCOC(=O)Cc2c(C)n(C(=O)c3ccc(Cl)cc3)c3ccc(OC)cc23)CC1)NC(=O)c1ccccc1` (stereo not given) is lower in “activity change, negative = inhibition” value: 0.95% for the first, -3.46% for the second.

Compared with `CCOc1ccc(NS(=O)(=O)c2ccc(N)cc2)nn1`, `CCOC(=O)NNc1ccc(N(CC)CC(C)O)nn1` (stereo not given) is lower in “activity change, negative = inhibition” value: -4.84% for the first, -11.6% for the second.

Going from `Cc1ncc(CO)c(CO)c1O` to `N[C@@H](Cc1cc(I)c(O)c(I)c1)C(=O)O`, the “activity change, negative = inhibition” value rises from -1.74% to 1.84%.

First: CN1C(=O)CC(C)(c2ccccc2)C1=O (stereo not given)
Second: Oc1ccccc1
The “activity change, negative = inhibition” value of the first is lower: -4.49% for the first, 2.39% for the second.

First: OCCCc1ccccc1
Second: OCc1cccnc1
The “activity change, negative = inhibition” value of the first is lower: -1.77% for the first, -1.71% for the second.

Compared with `CC[N+]1(CC)CCC(=C(c2ccccc2)c2ccccc2)C1C` (stereo not given), `C[N+]1(CC2COC(c3ccccc3)(c3ccccc3)O2)CCCCC1` (stereo not given) is lower in “activity change, negative = inhibition” value: -0.771% for the first, -1.39% for the second.

First: C=CC[N+]1([C@H]2C[C@H]3[C@@H]4CC[C@H]5C[C@H](OC(C)=O)[C@@H](N6CCCCC6)C[C@]5(C)[C@H]4CC[C@]3(C)[C@H]2OC(=O)CC)CCCCC1
Second: CCNC(=O)NCCCOc1cccc(CN2CCCCC2)c1
The “activity change, negative = inhibition” value of the first is higher: 0.688% for the first, -0.531% for the second.

Compared with `C[C@H](CN1CCCC1)C(=O)c1ccc(C(F)(F)F)cc1`, `OC1(c2ccc(Cl)c(C(F)(F)F)c2)CCN(CCCC(c2ccc(F)cc2)c2ccc(F)cc2)CC1` is higher in “activity change, negative = inhibition” value: 0.532% for the first, 4.75% for the second.

Compared with `Nc1c[n+](N2CCOCC2)no1`, `O=C1[C@@H]2[C@H]3CC[C@H](C3)[C@@H]2C(=O)N1CCCCN1CCN(c2ncccn2)CC1` is lower in “activity change, negative = inhibition” value: -12.9% for the first, -15.6% for the second.

Compared with `O=C(CCCCCCCCC#CI)Oc1ccccc1`, `O=C(O)Cc1ccc(OCCNC[C@H](O)c2ccccc2)cc1` is higher in “activity change, negative = inhibition” value: -8.24% for the first, 1.32% for the second.

First: O=C(O)c1[nH]n(-c2ccc(S(=O)(=O)O)cc2)c(=O)c1N=Nc1ccc(S(=O)(=O)O)cc1
Second: CC(=O)Oc1ccc(C2(c3ccc(OC(C)=O)cc3)Oc3ccccc3NC2=O)cc1
The “activity change, negative = inhibition” value of the first is lower: -9.65% for the first, -8.74% for the second.

First: CC(C(O)c1ccccc1)N(C)CCOC(c1ccccc1)c1ccccc1 (stereo not given)
Second: CC(NCCC(c1ccccc1)c1ccccc1)c1ccccc1 (stereo not given)
The “activity change, negative = inhibition” value of the first is lower: 0.082% for the first, 9.54% for the second.

Compared with `O=C(COCCOCCOCC(=O)Nc1c(I)cc(I)c(C(=O)O)c1I)Nc1c(I)cc(I)c(C(=O)O)c1I`, `CC(=O)Nc1c(I)c(NC(C)=O)c(I)c(C(=O)O)c1I` is higher in “activity change, negative = inhibition” value: -15.4% for the first, -0.419% for the second.

First: C1N2CN3CN1CN(C2)C3
Second: O=C1NC2CCCCN2C12CCN(CCCN1c3ccccc3CCc3ccc(Cl)cc31)CC2 (stereo not given)
The “activity change, negative = inhibition” value of the first is lower: 3.4% for the first, 4.42% for the second.

First: CCCCCCCCCCCCCCCCCCNC(=O)OC1CCN(C(=O)OC[C@H](COC(=O)N(Cc2cccc[n+]2CC)C(=O)c2ccccc2OC)OC)CC1
Second: OCCOCCN1CCN(C(c2ccccc2)c2ccc(Cl)cc2)CC1 (stereo not given)
The “activity change, negative = inhibition” value of the first is higher: 14.7% for the first, 3.21% for the second.

Going from `O=C(O)CCC(=O)OC[C@@H](NC(=O)C(Cl)Cl)[C@H](O)c1ccc([N+](=O)[O-])cc1` to `O=C(O)Cc1ccccc1Oc1ccc(Cl)cc1Cl`, the “activity change, negative = inhibition” value falls from -5.89% to -9.44%.

Compared with `CC(CCc1ccc2c(c1)OCO2)NN` (stereo not given), `O=C1CC2(CCCC2)CC(=O)N1CCNCC1COc2ccccc2O1` (stereo not given) is higher in “activity change, negative = inhibition” value: -12.2% for the first, 1.19% for the second.

Compared with `CCC(C(=O)NC(=O)NC(C)=O)c1ccccc1` (stereo not given), `CN=C(N)NC(=O)Nc1c(C)cccc1C` is higher in “activity change, negative = inhibition” value: -6.61% for the first, -2.27% for the second.

Going from `Cc1cc(O)c2c(O)c3c(O)cccc3cc2c1` to `CN(C)CCOC1=Cc2ccccc2Sc2ccc(Cl)cc21`, the “activity change, negative = inhibition” value rises from -4.65% to 7.01%.

With `COc1cc(C(=O)NC2CCCNC2)cc(OC)c1OC` (stereo not given) the “activity change, negative = inhibition” value was -9.33%.

With `COC(=O)c1c(Cl)c(Cl)c(C(=O)OC)c(Cl)c1Cl` the “activity change, negative = inhibition” value was -1.04% [at 123 µM].

From PubChem BioAssay (NCATS)
